In PubChem BioAssay (EPA / NIEHS):
Active and inactive are the calls of the source. How the source made its calls: active means hit-call score of the fitted dose curve at least 0.9, where 1 is the maximum; inactive means score below 0.9.

assay: ATG_NFI_CIS: Attagene CIS-FACTORIAL HepG2 Assay for human Nuclear Factor I (NFI) (AID 2282989); conditions: HepG2 cis-regulatory reporter, NFI response element transcription; actives raise or lower the signal
Procedure: ATG_CIS is a cell-based, multiplexed-readout assay that uses HepG2, a human liver cell line, with measurements taken at 24 hours after chemical dosing in a 24-well plate.ATG_NFI_CIS is one of 52 assay component(s) measured or calculated from the ATG_CIS assay. It is designed to make measurements of mRNA induction, a form of inducible reporter, as detected with fluorescence intensity signals by Reverse transcription polymerase chain reaction (RT-PCR) and Capillary electrophoresis technology.Data from the assay component ATG_NFI_CIS was analyzed into 1 assay endpoint. This assay endpoint, ATG_NFI_CIS, was analyzed with bidirectional fitting relative to DMSO as the negative control and baseline of activity. Using a type of inducible reporter, measures of mRNA for gain or loss-of-signal activity can be used to understand the reporter gene at the transcription factor-level as they relate to the gene NFIA. Furthermore, this assay endpoint can be referred to as a primary readout, because this assay has produced multiple assay endpoints where this one serves a reporter gene function. To generalize the intended target to other relatable targets, this assay endpoint is annotated to the dna binding intended target family, where the subfamily is nuclear factor I.
Human liver HepG2 cells are transiently transfected with multiple reporter transcription units (MRTUs) in 6-well plates using FuGene 6 reagent (Roche; 3 ml FuGene/1 mg DNA). The MRTU constructs are regulated by a cis-regulating element (promoter). […] A major difference between the CIS and TRANS system is that in CIS activities of endogenous TFs are measured, whereas the TRANS assay evaluates changes in activities of exogenous, chimeric NR-Gal4 proteins. […] At the end of 24 hour incubation, total RNA was isolated using TriZol reagent (Invitrogen). The isolated RNA is then reverse-transcribed using oligo(dT) primer and Mo-MLV reverse transcriptase (Invitrogen) with DNAse I (Ambion) treatment for 30 min. The one-tenth of the produced cDNA was amplified by PCR using Taq DNA polymerase (Invitrogen) and two reporter sequence-specific primers. The PCR products were fluorescently labeled by primer extension with 6-arboxyfluorescein (6-FAM) 5'-labeled reporter sequence-specific primer (2 min at 95 C, 20 s at 68 C and 10 min at 72 C) and these products were digested with 5U of HpaI (New England Biolabs) for 2h at 37 C. The fragments were purified using Qiaquick PCR columns (Qiagen), analyzed on an ABI 3130xL genetic analyzer (Applied Biosystems) with peak positions identified by using a set of X-rhodamine (ROX)-labeled MapMarker1000 molecular weight standards (BioVentures). The raw capillary electrophoresis data was processed using Attagraph software (Attagene).

Row | SMILES | outcome
1 | COc1ccc(N)c(C)c1 | inactive
2 | COc1ccccc1O | inactive
3 | c1ccc2c(c1)-c1ccc3ccc4cccc5cc-2c1c3c45 | inactive
4 | CC(O)COCC(C)O (stereo not given) | inactive
5 | CC1=CC(C)C(C=O)C(C)C1 (stereo not given) (tested in a mixture with another compound) | inactive
6 | CC(=N[Si](C)(C)C)O[Si](C)(C)C | inactive
7 | Cc1cccc(O)c1 | inactive
8 | CC(=O)CCc1ccc(O)cc1 | inactive
9 | CC(C)C(=O)OCC=Cc1ccccc1 | inactive
10 | CC(=O)CCC=C(C)CCC=C(C)C | inactive
11 | C=CCOCC(O)CO (stereo not given) | inactive
12 | CC(=O)C1C(=O)C=C(C)OC1=O (stereo not given) | inactive
13 | C1=COCCC1 | inactive
14 | CCCCCC1CCC(=O)O1 (stereo not given) | inactive
15 | CC/C=C\CCCCO | inactive
16 | COC(=O)C(C)Oc1ccc(Oc2ncc(C(F)(F)F)cc2Cl)cc1 (stereo not given) | inactive
17 | O=C(O)c1cc2ccccc2cc1O | inactive
18 | NCCN1CCNCC1 | inactive
19 | CCO[Si](CCC#N)(OCC)OCC | inactive
20 | NC(N)=S | inactive

Row | SMILES | outcome
21 | Nc1ccn([C@H]2CC[C@@H](CO)O2)c(=O)n1 | inactive
22 | c1coc(CNc2ncnc3nc[nH]c23)c1 | inactive
23 | CCCC1CCOC(C)S1 (stereo not given) | inactive
24 | O=C(O)c1cccc(Cl)n1 | inactive
25 | Cc1ccncc1 | inactive
26 | C1COCO1 | inactive
27 | CCC(C)C1CCCCC1=O (stereo not given) | inactive
28 | CC(C)(C)c1ccc(S)cc1 | inactive
29 | [Cu+] | inactive
30 | CCCCN(CCCC)CCCCCCN(CCCC)CCCC | inactive
31 | NC(=O)NC(N)=O | inactive
32 | CCCCOC(=O)C(C)OC(=O)CCC (stereo not given) | inactive
33 | CCCCCc1cccc(=O)o1 | inactive
34 | CCCc1ccc(N)cc1 | inactive
35 | CCCCCCCOC(C)=O | inactive
36 | O=C1CCCCCCCCCCCC(=O)OCCO1 | inactive
37 | O=C1CCC(=O)N1 | inactive
38 | COc1ccc(OC)cc1 | inactive
39 | CC(C)=CC(=O)O | inactive
40 | NNC(=O)OCc1ccccc1 | inactive
